Assay results reported in PubChem BioAssay AID624330 (Southern Research Specialized Biocontainment Screening …, 2012).
Screen size: about 340,000 compounds; about 2,100 (0.62%) were called active.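 How the source made its calls: active means first-screen hits whose inhibition reached a set limit at any dose in the follow-up dose series; inconclusive means inhibition above the set first-screen limit but never retested; inactive means the rest.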 These entries were drawn from the full list. Potency and affinity values are given separately.

target: Rac GTPase-activating protein 1 (Homo sapiens) (UniProt Q9H0H5); assay: MgcRacGAP GTPase-activating activity inhibitors, confirmation, biochemical, ADP Hunter fluorescence, primary and confirmatory (AID 624330); conditions: MgcRacGAP-stimulated Rac1 GTP hydrolysis, at 30 µM, active compounds read high, GST-tagged Rac1 F28L mutant substrate;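 further: fluorescence reports GDP produced by GAP-driven GTP hydrolysis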
Sequence (Q9H0H5 whole entry, looked up): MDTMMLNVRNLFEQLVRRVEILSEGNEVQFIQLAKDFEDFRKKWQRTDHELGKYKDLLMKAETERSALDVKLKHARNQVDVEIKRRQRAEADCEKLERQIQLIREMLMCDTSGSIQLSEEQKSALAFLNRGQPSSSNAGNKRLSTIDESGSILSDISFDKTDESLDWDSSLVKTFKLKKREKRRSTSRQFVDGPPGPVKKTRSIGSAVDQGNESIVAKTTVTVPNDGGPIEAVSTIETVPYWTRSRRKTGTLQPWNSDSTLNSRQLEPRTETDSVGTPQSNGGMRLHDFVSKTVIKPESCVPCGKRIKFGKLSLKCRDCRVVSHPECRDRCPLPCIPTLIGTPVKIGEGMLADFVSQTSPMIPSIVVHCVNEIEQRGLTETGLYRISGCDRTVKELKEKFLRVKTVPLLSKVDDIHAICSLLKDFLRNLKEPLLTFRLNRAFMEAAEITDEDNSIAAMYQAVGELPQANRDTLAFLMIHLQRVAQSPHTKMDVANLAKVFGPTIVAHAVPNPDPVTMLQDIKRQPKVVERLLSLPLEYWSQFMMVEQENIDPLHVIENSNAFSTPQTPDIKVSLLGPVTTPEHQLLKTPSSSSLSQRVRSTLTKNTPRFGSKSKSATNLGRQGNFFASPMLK

inhibition, inactive:
COc1ccc2c(c1)CC=C1C2CCC2(C)C(=O)C(=NO)CC12 (stereo not given) 5.55%
CC12CCC3C(=CCc4cc(O)ccc43)C1CC(=NO)C2O (stereo not given) 27.1%
COc1cc(/C=N/N2C(=O)CSC2=S)cc(Br)c1O 24.4%
CCN=c1scc(C)n1/N=C/c1ccc(O)c(O)c1O -35.3%
Oc1c(Br)cc(/C=N/n2c(-c3ccccc3)n[nH]c2=S)cc1Br 17.3%
Cc1nnc(C)n1/N=C/c1cc(Br)cc(Br)c1O 13.7%
CCc1n[nH]c(=S)n1/N=C/c1cc(Br)c(O)c(OC)c1 14.8%
COc1cc(/C=N/N2C(C)CCCC2C)cc(Br)c1O (stereo not given) 10.5%
COc1cc2ncnc(NCc3ccc(F)cc3)c2cc1OC 5.92%
COc1ccc(-n2cnnc2SCC(=O)Nc2cc(C)on2)cc1 0.92%
Cc1nn(-c2nc3ccccc3[nH]2)c(N)c1-c1ccc(Cl)cc1 14.1%
COc1ccc(NC(=O)[C@@H]2CCCN2S(=O)(=O)c2cccc3cccnc23)cc1 7.98%
Cc1c(N2C(=O)CSC2c2ccc(F)cc2)c(=O)n(-c2ccccc2)n1C (stereo not given) -1.84%
Cc1cc(C)n(CC(=O)N2N=C(C(F)F)CC2(O)C(F)F)n1 (stereo not given) 5.91%
O=C(CC1C[C@H](C(=O)N2CCCCC2)[C@@]2(CCc3ccccc3)c3[nH]c4ccccc4c3CCN2C1=O)NCCc1ccccn1 (stereo not given in full) 10.2%
CN(C)CCCn1c(=S)[nH]c2sc3c(c2c1=O)CCCC3 26.2%
Cc1ccc(-n2c(=S)[nH]c3sc4c(c3c2=O)CCc2ccccc2-4)cc1 4.2%
C=CCn1c(=S)[nH]c2sc3c(c2c1=O)CCC3 14.3%
C=CCn1c(=S)[nH]c2sc3c(c2c1=O)CCCC3 13.8%
CCn1c(=S)[nH]c2sc3c(c2c1=O)CCCC3 47.9%
CCCn1c(=S)[nH]c2sc3c(c2c1=O)CCCC3 2.13%
CCOc1ccc(-n2c(=O)[nH]c3sc4c(c3c2=O)CCCC4)cc1 12.1%
COCCCn1c(=S)[nH]c2sc3c(c2c1=O)CCCS3 7.39%
COc1ccc(/C(C)=N/NC(=S)Nc2cc(C)ccc2C)cc1 -5.64%
CCOC(=O)C1C(=O)CC(C)(O)C(C(=O)OCC)C1c1ccc([N+](=O)[O-])cc1 (stereo not given) 11.4%
COc1ccc(N2CCN(c3nc4cc(C)ccc4cc3C=O)CC2)cc1 2.5%
Cc1ccc(C2=NN(C(=O)CSc3nc4ncc(Cl)cc4[nH]3)C(c3ccco3)C2)cc1 (stereo not given) 5.98%
C/C(=N\NC(=O)Cn1cnc2ccccc21)c1cccs1 4.15%
COc1ccc2c3n(nc2c1)CCN=C3c1ccc(C)cc1 4.94%
COc1cccc(-c2cc(C(=O)NC3CCCCC3)no2)c1 6.22%
O=C(NCc1ccccc1)C12CC3CC(CC(Br)(C3)C1)C2 5.84%
O=C1CCC(=O)N(c2ccccc2)N1 3.91%
O=C1CCN(S(=O)(=O)c2ccccc2)N1 -45.5%
Cc1[nH]c(-c2ccc(F)cc2)cc1C(=O)N1CCN(c2cccc(Cl)c2)CC1 21.1%
COC(=O)Cn1ccc(N(C)C)c(C#N)c1=O -1.06%
CCOC(=O)N1CCN(Cc2nc(-c3ccc(Cl)cc3)no2)CC1 0.28%
CC(C)Oc1cccc(C(=O)NC(=S)Nc2ccc(Cl)c(C(=O)O)c2)c1 0.71%
O=C(CCNC(=O)C1CCN(S(=O)(=O)c2ccc(F)cc2)CC1)NCCc1ccc(Cl)cc1 1.71%
CCCN(CC(=O)Nc1ccc(F)c(F)c1F)C(=O)c1ccc2c(=O)n3c(nc2c1)CCC3 1.86%
N#CCCn1cc(CNC2CCC(O)CC2)c2ccccc21 (stereo not given) 3.99%
CC1(Cc2cn(CCC#N)c3ccccc23)OCCO1 15.8%
CCCCCC(=O)NC(NC(=S)NC1CCS(=O)(=O)C1)C(Cl)(Cl)Cl (stereo not given) 8.9%
Cc1cccc(OCCSc2nc(N)cc(N)n2)c1 25.9%
O=[N+]([O-])c1ccc(C=NNc2ccccc2)cc1 0.7%
O=C(N/N=C/c1ccc[nH]1)c1ccc([N+](=O)[O-])cc1 13.2%
Nc1c(N(CCO)C(=O)C2CCCC2)c(=O)[nH]c(=O)n1Cc1ccccc1 2.35%
Cc1cc(C)cc(NC(=O)C2(c3ccccc3)CC2(Cl)Cl)c1 (stereo not given) 8.14%
COc1ccc(/C=N/N2CCN(C3c4ccccc4-c4ccccc43)CC2)cc1O 11.6%
CN(C(=O)CSc1nc2[nH]ncc2c(=O)[nH]1)c1ccccc1 2.08%
CC1(C)CC(=O)C(C=Nc2ccc3[nH]ncc3c2)=C(O)C1 6.45%
C=CCOc1ccc(C=Nc2ccc(OC)cc2)c(O)c1 12%
Brc1ccc2[nH]ncc2c1 3.94%
Oc1c(Br)cc(Br)cc1C=Nc1ccc2[nH]ncc2c1 17.9%
Cc1ccc(O)c(/C=N/NC(=O)c2[nH]ncc2Br)c1 0.98%
COc1cccc(N=Cc2ccc(O)cc2O)c1 8.51%
CCOC(=O)c1nc(NNC(C)=O)sc1C 0.96%
Cc1nc2nc(-c3cccs3)[nH]c2cc1Br 10.5%
Cc1cccc(NC(=O)c2nc(-c3ccccc3)n(-c3ccccc3)n2)c1C 10.4%
Cc1nnc(CN(C)C(=O)CC2C(=O)NCCN2Cc2ccccc2C)o1 (stereo not given) -0.43%
Cc1nc(CNS(=O)(=O)c2cc(C)c(C)cc2C)cs1 10.2%
Nc1ccc(SCc2cccnc2)cc1 14%
CC(C)(C)OC(=O)N1CCN(C(=O)c2[nH]cnc2C(=O)Nc2ccc(Cl)cc2)CC1 8.41%
O=C(NCc1cccnc1)C1CCN(S(=O)(=O)c2cccs2)CC1 8.85%
CN(C)c1ccc(S(=O)(=O)c2ccc(Cl)cc2)cc1 -2.71%
Cc1ccc(S(=O)(=O)Nc2ccc(N(C)S(=O)(=O)c3ccc(C)cc3)cc2)cc1 3.88%
O=S(=O)(Nc1ccncc1)c1ccc(Cl)cc1 2.85%
CSc1ccc(S(=O)(=O)Nc2ccc(S(=O)(=O)Nc3ccc(C)cc3)cc2)cc1 8.03%
CCN(c1ccc(NS(=O)(=O)c2cc(Cl)ccc2Cl)cc1)C(C)C 10.2%
Cc1ccc(NC(=O)COC(=O)C(NS(=O)(=O)c2ccc(Cl)cc2)C(C)O)cc1 (stereo not given) 4.48%
CC(=O)N(C)c1ccc(NS(=O)(=O)c2cc(Cl)ccc2Cl)cc1 11.1%
CC(=O)Nc1ccc(S(=O)(=O)N[C@@H](C)C(=O)OCc2ccc(Cl)cc2)cc1 3.47%
O=C(CCSc1ccc(Cl)cc1)NCc1ccccn1 14.8%
CC(=O)CC(=O)Nc1ccc(Cl)cn1 4.78%
CCOC(=O)N1CCC(N2CCN(S(=O)(=O)c3ccc([N+](=O)[O-])cc3)CC2)CC1 30.9%
COc1ccc2nc(NC(=O)CSc3cn[nH]n3)sc2c1 6.06%
Nc1ccccc1NC(=O)NC(=O)c1ccccc1 12.1%
COC(=O)Cn1cc(/C=N/NC(=O)COc2cccc3cccnc23)c2ccccc21 5.77%
Cc1cc(C(=O)Nc2sccc2C#N)c2ccccc2n1 12%
Cn1nnc(NC(=O)c2ccc(Br)o2)n1 11.1%
COCc1ccc(CN2CCC(N3CCC(C(=O)N4CCCC4)CC3)CC2)o1 1.64%
CN(CC(=O)Nc1ccc(F)cc1)C(=O)c1cccc(NS(=O)(=O)c2ccccc2)c1 5.16%
COCCNC(=O)/C(C#N)=C/c1c(N2CCN(c3ccc(OC)cc3)CC2)nc2c(C)cccn2c1=O 31.4%
COCCCNC(=O)/C(C#N)=C/c1c(N2CCN(c3ccccc3)CC2)nc2c(C)cccn2c1=O 10.4%
OCCNCc1c(OCc2ccc(Cl)cc2)ccc2ccccc12 8.81%
CCc1ccc(NC(=O)CCNC(=O)Cn2cnc3ccccc3c2=O)cc1 9.24%
COc1ccc(-n2c(C)cc(/C=C3\C(=N)N4N=C(CC(=O)N5CCOCC5)SC4=NC3=O)c2C)c(OC)c1 -2.43%
Cc1cc(-c2ccccc2)n2ncnc2n1 6.89%
Cc1cc(-c2ccc3ccccc3c2)n2ncnc2n1 -7.09%
COc1ccc(NC(=O)CCCc2ccccc2)c(OC)c1 6.75%
CNC(=O)CC1C(=O)N(Cc2ccccc2)C(=S)N1NC(=O)c1cccc(F)c1 (stereo not given) -0.78%
COCCn1c(CN2CCc3ccccc3C2)nc2c1c(=O)n(C)c(=O)n2C 7.99%
CCCc1nc2ccccc2n1CCOc1ccccc1 3.33%
N#C/C(=C/c1cccc(O)c1)C(=O)NCc1ccc(Cl)cc1 24.4%
N#C/C(=C/c1ccc(O)cc1)C(=O)NCc1ccc(Cl)cc1 3.42%
CCOc1ccc(/C=C(\C#N)C(=O)NCC2CCCO2)cc1OCC (stereo not given) -2.79%
CCOc1cc(/C=C(\C#N)C(=O)Nc2ccccn2)ccc1O 12.8%
COc1cc(/C=N/NC(=O)C(=O)NCc2cccnc2)ccc1O 25.4%
COc1ccc(/C=C(\C#N)C(=O)NCc2cccnc2)cc1OC 0.52%
CCOc1cc(/C=C(\C#N)C(=O)NCC2CCCO2)ccc1OCC(N)=O (stereo not given) 4.74%
COc1ccc(/C=N/NC(=O)C(=O)NCc2cccnc2)cc1OC -5.14%
